From PubChem BioAssay AID1159580 (chemical genetic matrix, 2015)
Where “and” joins values, the source holds several entries; their conditions need not be identical. Identical values can stand only once. Among all 5,500 compounds or so, about 2,000 (36%) were called active. Not shown: some 18% with an inconclusive outcome. Rule as the data show it: active = normalized growth mostly below about 0.91 (no sharp cut-off); inconclusive = no clear call, values can overlap the other calls; inactive = mostly above about 0.92. The list shows a part of the results.

Experiment: chemical genetic growth profiling, strain panel (AID 1159580);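 also: tested at 20 µM; growth read once vehicle control cultures reached saturation at 30 °C; 1 = growth at the plate median or of vehicle wells; lower values mean less growth of the strain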
Details: S. cerevisiae deletion strains, growth OD

Measured: normalized growth

CN(C)c1nc(N(C)C)nc(N(C)C)n1
inactive: locus YAL021C, strain ccr4, active compounds read low 0.992 | locus YAL026C, strain drs2, active compounds read low 0.979 | locus YAL030W, strain snc1, active compounds read low 1 | locus YAL040C, strain CLN3, active compounds read low 0.972 | locus YBL061C, strain skt5, active compounds read low 0.959 | locus YBR009C, strain hhf1, active compounds read low 0.97 | locus YBR021W, strain FUR4, active compounds read low 1 | locus YBR023C, strain chs3, active compounds read low 0.969 | locus YBR171W, strain sec66, active compounds read low 0.976 | locus YBR229C, strain ROT2, active compounds read low 1.01 | locus YBR231C, strain swc5, active compounds read low 0.971 | locus YBR279W, strain paf1, active compounds read low 1.01 | locus YCL011C, strain gbp2, active compounds read low 0.959 | locus YCL016C, strain dcc1, active compounds read low 0.966 | locus YCL029C, strain bik1, active compounds read low 1.03 | locus YCL061C, strain MRC1, active compounds read low 0.979 | locus YCL069W, strain vba3, active compounds read low 0.986 | locus YCR088W, strain abp1, active compounds read low 0.989 | locus YDL005C, strain med2, active compounds read low 0.984 | locus YDL035C, strain GPR1, active compounds read low 1.02 | locus YDL040C, strain nat1, active compounds read low 0.991 | locus YDL074C, strain BRE1, active compounds read low 0.991 | locus YDL101C, strain DUN1, active compounds read low 1.01 | locus YDL134C, strain PPH21, active compounds read low 1.01 | locus YDL185W, strain tfp1, active compounds read low 1.02 | locus YDL192W, strain arf1, active compounds read low 1.02 | locus YDR001C, strain nth1, active compounds read low 0.977 | locus YDR069C, strain doa4, active compounds read low 0.979 | locus YDR101C, strain arx1, active compounds read low 1.01 | locus YDR137W, strain rgp1, active compounds read low 0.924 | locus YDR150W, strain NUM1, active compounds read low 1 | locus YDR159W, strain sac3, active compounds read low 0.963 | locus YDR162C, strain NBP2, active compounds read low 1.02 | locus YDR195W, strain ref2 0.998 | locus YDR297W, strain sur2, active compounds read low 0.981 | locus YDR318W, strain mcm21, active compounds read low 1.02 | locus YDR334W, strain swr1, active compounds read low 0.942 | locus YDR335W, strain msn5, active compounds read low 0.97 | locus YDR363W, strain ESC2, active compounds read low 1.03 | locus YDR388W, active compounds read low 1.02 | locus YDR392W, strain spt3, active compounds read low 0.899 | locus YDR502C, strain sam2, active compounds read low 1.01 | locus YEL003W, strain gim4, active compounds read low 0.987 | locus YEL037C, strain rad23, active compounds read low 0.988 | locus YEL061C, strain CIN8 (second series), active compounds read low 0.976 | locus YEL061C, strain CIN8, active compounds read low 1 | locus YER002W, strain NOP16, active compounds read low 0.995 | locus YER015W, strain faa2, active compounds read low 0.969 | locus YER016W, strain bim1, active compounds read low 0.987 | locus YER110C, active compounds read low 1.02 | locus YER111C, strain swi4, active compounds read low 0.981 | locus YER155C, strain BEM2 (second series), active compounds read low 0.975 | locus YER155C, strain BEM2, active compounds read low 1 | locus YER167W, strain BCK2, active compounds read low 1.01 | locus YFR010W, strain ubp6, active compounds read low 0.956 | locus YGL078C, strain dbp3, active compounds read low 1.01 | locus YGL086W, strain mad1, active compounds read low 1 | locus YGL167C, strain pmr1, active compounds read low 0.975 | locus YGL173C, strain kem1, active compounds read low 0.959 | locus YGL227W, strain vid30, active compounds read low 0.989 | locus YGL240W, strain doc1, active compounds read low 0.966 | locus YGL248W, strain PDE1, active compounds read low 1.01 | locus YGL253W, strain hxk2, active compounds read low 0.987 | locus YGR078C, strain PAC10, active compounds read low 1 and 0.999 | locus YGR135W, strain pre9, active compounds read low 1.03 | locus YGR252W, strain gcn5, active compounds read low 1.05 | locus YHR013C, strain ard1, active compounds read low 0.964 | locus YHR027C, strain rpn1, active compounds read low 0.959 | locus YHR030C, strain SLT2, active compounds read low 1.01 and 0.974 | locus YHR079C, strain IRE1 (second series), active compounds read low 1.02 | locus YHR079C, strain IRE1, active compounds read low 0.981 | locus YHR094C, strain hxt1, active compounds read low 1.02 | locus YHR129C, strain ARP1, active compounds read low 1.01 | locus YHR142W, strain chs7, active compounds read low 0.929 | locus YHR200W, strain rpn10, active compounds read low 1.02 | locus YIL066C, strain RNR3, active compounds read low 1.01 | locus YIL073C, strain SPO22, active compounds read low 1.09 | locus YIL125W, strain kgd1, active compounds read low 1.02 | locus YIR030C, strain dcg1, active compounds read low 1.03 | locus YJL092W, strain hpr5, active compounds read low 0.988 | locus YJL095W, strain BCK1 (second series), active compounds read low 0.975 | locus YJL095W, strain BCK1, active compounds read low 1 and 0.97 | locus YJL115W, strain asf1, active compounds read low 0.959 | locus YJL129C, strain trk1, active compounds read low 0.999 | locus YJL134W, strain LCB3, active compounds read low 1.01 | locus YJL154C, strain vps35, active compounds read low 0.986 | locus YJL164C, strain tpk1, active compounds read low 0.989 | locus YJL166W, strain qcr8, active compounds read low 0.958 | locus YJL168C, strain set2, active compounds read low 1.01 | locus YJL187C, strain SWE1 (second series), active compounds read low 1 | locus YJL187C, strain SWE1, active compounds read low 0.978 | locus YJR043C, strain POL32, active compounds read low 1.01 | locus YJR066W, strain TOR1, active compounds read low 0.947
